Molecules are shown by their SMILES. Several values for one entry are separate records, joined by “and”; a condition that tells them apart may be missing. Equal values may be shown once. Activity calls are given as the source filed them. How the source made its calls: active means hit-call score of the fitted dose curve at least 0.9, where 1 is the maximum; inactive means score below 0.9.

This test can be described thus: CCTE_Shafer_MEA_dev_network_spike_peak: CCTE's Neural Network Formation Assay for Mean Number of Electrodes in Network Spike, Shafer Lab (AID 2284049).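 On AC50: fitted for loss of signal meaning fewer electrodes in network spikes than DMSO.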 In outline:
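Network-spike peak electrode count from recordings on days 5, 7, 9 and 12 was combined as trapezoidal area under the curve. Rat cortical cultures were treated continuously from plating, with compound renewed at each feed (DIV 5, 9); fits versus DMSO.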
Take `C=C(C)C(=O)OCCC(F)(F)C(F)(F)C(F)(F)C(F)(F)C(F)(F)C(F)(F)F`: the outcome was inactive.

As to `OCCC(F)(F)C(F)(F)C(F)(F)C(F)(F)C(F)(F)C(F)(F)C(F)(F)C(F)(F)F`, the AC50 is 24.2 µM (active).

In the case of `OCCC(F)(F)C(F)(F)C(F)(F)C(F)(F)C(F)(F)C(F)(F)F`, the molecule was called inactive.

Turning to `c1ccc2cc3c(ccc4ccccc43)cc2c1`, the AC50 is 10 µM (active).

In the case of `CC#C[C@]1(O)CC[C@H]2[C@@H]3CCC4=CC(=O)CCC4=C3[C@@H](c3ccc(N(C)C)cc3)C[C@@]21C`, the AC50 is 2.53 µM (active) and 22.2 µM (active).

With `CN1CCC[C@H]1c1cccnc1`, the result was inactive.

On to `c1ccc2c(c1)Cc1ccccc1-2`, for which the result was inactive.

Take `CC(O)CO` (stereo not given): the outcome was inactive.

Turning to `CC1=C(/C=C/C(C)=C/C=C/C(C)=C/C(=O)O)C(C)(C)CCC1`, the concentration at half-maximal activity (AC50) is 24.1 µM (active).

For `c1ccc2c(c1)ccc1ccccc12`, the molecule was called inactive.
